Source: PubChem BioAssay (National Center for Advancing Translational Sciences (NCATS))
An excerpt weighted towards active compounds, which were near 5.5% of everything screened.
RORg inh – inhibitors of mouse ROR gamma transcriptional activity | Drosophila S2 Gal4-RORgamma UAS-luciferase reporter, 20 h | hit rate 5.4% among 310,000 | Potency, µM (top dose mostly 53.6 µM), without a hit: at the highest dose activity change, negative = inhibition, actives largely listed as inhibitors; also: % is scaled to controls: 0 for no effect and ±100 for the full control effect; nearly all actives have a fitted effect of over 60% in size
Target sequence (P51450 whole entry, looked up, the tested form may be a part): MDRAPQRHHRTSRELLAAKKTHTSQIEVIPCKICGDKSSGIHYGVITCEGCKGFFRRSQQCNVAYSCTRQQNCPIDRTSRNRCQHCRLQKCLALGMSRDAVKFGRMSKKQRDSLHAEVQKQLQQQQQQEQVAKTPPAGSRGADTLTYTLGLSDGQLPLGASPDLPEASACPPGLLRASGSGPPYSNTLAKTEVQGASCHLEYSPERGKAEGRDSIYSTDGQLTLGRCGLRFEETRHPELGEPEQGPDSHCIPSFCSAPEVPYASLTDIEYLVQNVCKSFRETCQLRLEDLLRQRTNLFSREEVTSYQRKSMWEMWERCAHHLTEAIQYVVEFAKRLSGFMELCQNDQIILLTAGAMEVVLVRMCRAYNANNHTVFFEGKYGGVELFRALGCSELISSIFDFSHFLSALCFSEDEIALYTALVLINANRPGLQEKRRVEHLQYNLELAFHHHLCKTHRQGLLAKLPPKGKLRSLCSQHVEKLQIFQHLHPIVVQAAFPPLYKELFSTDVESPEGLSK
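Stable Schneider cell line, Gal4 DNA-binding domain fused to ROR gamma, UAS-luciferase. Cmpd 1 hr RT → CuSO4 700 uM final → 20 hr RT → luciferase reagent 10 min → luminescence.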
Gal4-VP16 FLuc – inhibits Gal4-VP16 luciferase reporter, ROR gamma counter-screen. Drosophila S2 Gal4-VP16 UAS-luciferase, luminescence, 20 h. Potency, µM (top dose mostly 53.6 µM), for inactives: at the highest dose activity, negative = inhibition, usual class: inhibitors. hit rate 3.5% among 310,000. AID 2546;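 also: Gal4-VP16 expression switched on by copper sulfate through the metallothionein promoter; % is scaled to controls: 0 for no effect and ±100 for the full control effect; nearly all actives have a fitted effect of over 50% in size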
uPA surface inh – cell surface uPA generation inhibition; cell surface uPA generation assay, qHTS; hit rate 0.31% among 330,000; Potency, µM (top dose mostly 38.3 µM), for inactives: at the top dose activity change, negative = inhibition, hits mostly inhibitors; active = well fitted inhibition curve with a large enough effect; inconclusive = small, poorly fitted or top-dose-only effect; inactive = no such curve, though single readings can be large or run the other way; tested in mouse RAW 264.7 cells; also: % is scaled to controls: 0 for no effect and ±100 for the full control effect; nearly all actives have a fitted effect of over 55% in size
Mito fusion act – blocks mitochondrial division or promotes mitochondrial fusion; S. cerevisiae fusion-defective mutant growth rescue, CellTiterGlo 48 h; Potency, µM (doses to about 46.1 µM), inactives show top-dose growth rescue (activation), hits mostly activators; hit rate 0.23% among 320,000; AID 485298; also: % of control where 0% means no effect; nearly all actives have a fitted effect of over 45% in size
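S. cerevisiae fusion-defective temperature-sensitive mutants (e.g. fzo1-1, mgm1-5) grown 48 h at 37C in YPEG (ethanol/glycerol non-fermentable) medium with 23 nl compound per well; growth rescue read as CellTiterGlo luminescence.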
Chronic BCR inh – blocks chronic active B-cell receptor signaling. ABC-DLBCL IkBa-CBG/CBR reporter, luminescence ratio, 4 h. Potency, µM (series often up to 46.1 µM), for inactives: at the top dose activity change, negative = inhibition, actives largely listed as inhibitors. hit rate 0.05% among 340,000; active = well fitted inhibition curve with a large enough effect in the signal ratio, with a control signal flat, not every such curve was filed as active; inconclusive = small, poorly fitted or top-dose-only effect, or effect the other way, or a change in a side signal; the % refers to the signal ratio;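 also: plate controls were basal doxycycline-induced cells for no effect and cells given 10 µM MG132 for full effect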
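TMD8 ABC-DLBCL cells carrying doxycycline-inducible green luciferase fused to IkappaBalpha plus unfused red luciferase were exposed to compounds (up to 46 uM) for 4 hrs at 37C. Activity came from the overlap-corrected green/red luminescence ratio.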
a7 integrin act – integrin-mediated muscular dystrophy alleviation activation; alpha7betagal myoblasts, beta-gal FDG fluorescence, 48 h; Potency, µM (titrated, usually from 38.3 µM), for the others: top-dose activation, usual class: activators; hit rate 0.064% among 350,000; AID 624291;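 also: 100% = response of the positive control SU9516; nearly all actives have a fitted effect of over 60% in size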
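alpha7betagal+/- myoblasts (passage 13, 250/well) treated 48 h at 37C with compounds at 1:260 dilution of DMSO stock. Lysed, then beta-galactosidase activity read as FDG fluorescence (ex 480/em 540) after 30 min, with pre-read for autofluorescence.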
Starred values were filed as active, the others as inactive; ? = inconclusive; / = no result given; [ ] = remark or other dose. Unless noted, calls follow the shape of the dose curve; as a rule, active = well fitted curve in the direction sought with a large enough effect; inconclusive = small, poorly fitted or top-dose-only effect, or another doubt; inactive = no such curve, though single readings can be large; an effect the other way counts as inactive or inconclusive. Potency is read from the fitted curve at half-maximal effect.

SMILES | RORg inh | Gal4-VP16 FLuc | uPA surface inh | Mito fusion act | Chronic BCR inh | a7 integrin act
CCOc1ccc(C(=O)NC2CCN(C(=O)Nc3ccc(F)cc3)CC2)cc1 | -23.6% | -1.7% | 0.6% | 0.1% | 0.8% | -14.6%
CC(NC(=O)/C(C#N)=C/c1ccc([N+](=O)[O-])o1)c1ccccc1 (stereo not given) | 5.01µM* | 2.51µM* | -19.6% | -50.8% | ? | -59.5%
Cc1ccc(C(C(=O)NC2CCCCC2)N(CC2CCCO2)C(=O)CCCC(=O)Nc2ccccn2)cc1 (stereo not given) | 1.9% | 25.2% | 2.5% | 2.6% | 11.0% | 3.1%
COCc1ccc(CN2CCC(C(=O)Nc3cccc(-c4cscn4)c3)CC2)o1 | -34.5% | ? | 3.4% | 1.1% | -10.6% | 0.0%
O=C(NCCc1ccccc1)c1cc(Sc2cccc(Cl)c2)nc2ccccc12 | / | / | / | / | 11.0% | /
O=S(=O)(NCCc1ccccc1)c1ccccc1Br | 17.0% | -13.1% | / | / | / | /
CC(=O)O[C@H]1CC2(C)[C@@H](C[C@@H](O)[C@H]3[C@@]4(C)CC[C@@H](O)[C@@H](C)[C@@H]4CC[C@@]32C)C1=C(CCC=C(C)C)C(=O)O (stereo not given in full) | / | / | / | -0.7% | / | /
Cc1ccc(CC2SC(=O)NC2=O)cc1Cl (stereo not given) | ? | -14.9% | -6.2% | -4.1% | 6.4% | -29.7%
CNC(=O)c1[nH]cnc1C(=O)Nc1ccc(Cl)cc1 | 3.98µM* | 7.08µM* | ? | 12.7% | -8.7% | -30.2%
CCOCCCn1c(=O)c2ccccc2n2c(=S)[nH]nc12 | ? | -20.3% | 7.3% | 11.9% | 12.0% | -28.5%
CC(C)C(=O)Nc1ncc(Cc2cccc(Cl)c2)s1 | 11.2µM* | ? | -0.8% | -9.8% | -15.3% | 2.6%
CC1(C)CCC2=C(O1)c1ccccc1C(=O)C2=O | 2.51µM* | 5.62µM* | / | 5.2% | / | /
NCCCC[C@H](NC(=O)C1CCNCC1)c1nnc(CN)o1 | 2.2% | -6.4% | / | -1.8% | -7.9% | /
C=CCn1c(COc2ccc(Cl)cc2)nnc1SCc1ccc(C#N)cc1 | -18.2% | 2.5% | -3.1% | -8.3% | ? | 11.2µM*
O=c1cc(-c2ccccc2)[nH]c2ccc(F)cc12 | ? | -6.1%[96.6 µM] | 0.398µM* | -5.3% | ? | -1.0%
Cc1ccc(-c2nnc(SCCC(=O)N3CCOCC3)o2)cc1 | 6.31µM* | -4.4% | -6.0% | 11.0% | ? | 9.7%
NS(=O)(=O)c1ccc(N2CCN(CCOc3ccc(Cl)cc3)CC2)nc1 | ? | ? | 1.3% | -1.8% | -1.8% | -17.3%
COc1ccc(C(=O)Nc2nc3ccc4nc(C)sc4c3s2)cc1 | ? | 2.7% | 20.3% | 1.8% | ? | 0.0%
CCOC(=O)C1=NN(C(=O)COc2ccccc2)C(O)(c2ccc(Br)cc2)C1 (stereo not given) | 4.47µM* | 11.2µM* | -0.3% | 0.3% | -1.8% | 1.4%
Cc1cccc(-c2nnc(SCCC(=O)N3CCOCC3)o2)c1 | ? | 7.08µM* | 1.6% | 3.9% | ? | 19.8%
COc1ccc2nc(SCC(=O)NCc3ccc(S(N)(=O)=O)cc3)[nH]c2c1 | 0.2% | 1.1% | -0.2% | -7.6% | ? | -1.1%
COc1cccc(NC(=S)N(CCCN2CCOCC2)Cc2cn(C)c3ccccc23)c1 | 17.8µM* | ? | -18.2% | -9.0% | -17.2% | 1.2%
S=C(Nc1ccc(Cl)cc1)NC1CC2CCC(C1)N2Cc1ccccc1 (stereo not given) | 3.98µM* | ? | -2.6% | ? | 0.2% | -72.8%
COc1ccc(/C=C2\NC(=S)N(CC3CCCO3)C2=O)c(OC)c1 (stereo not given) | 15.8µM* | ? | 3.3% | 3.5% | ? | 2.9%
O=C(N/N=C/c1cccnc1)c1cccc(S(=O)(=O)Nc2cccc(Cl)c2)c1 | 9.9% | 3.9% | 9.5% | -3.3% | 0.8% | 4.5%
SMILES | RORg inh | Gal4-VP16 FLuc | uPA surface inh | Mito fusion act | Chronic BCR inh | a7 integrin act
CC(C)c1ccc2c(c1)C1(NN=C(c3ccccc3)S1)C(=O)N2 (stereo not given) | 5.62µM* | 5.01µM* | -9.2% | -7.9% | ? | -41.6%
FC(F)(F)c1nnc(-c2ccccc2)nc1Sc1ccc(Cl)cc1 | 6.31µM* | ? | -1.2% | 10.5% | 6.0% | 5.8%
CC1CCCCC12NC(=O)N(CC(=O)Nc1sccc1C(N)=O)C2=O (stereo not given) | / | / | 5.5% | 3.4% | -0.4% | 7.1%
COc1ccc(-c2nn(-c3ccccc3)cc2/C=N/NC(=S)NC(C)C)cc1OC | 1.41µM* | 2.24µM* | 1.6% | 11.6% | ? | 23.1%
COCCN(CCOC)c1nc(C)nc2c1nc(-c1ccccc1)n2CC1CCN(C)CC1 | -9.8% | -3.5% | / | / | / | /
O=C(Nc1nccs1)c1ccc(-c2ccc(Cl)cc2Cl)o1 | 3.55µM* | 5.01µM* | 4.4% | 2.4% | ? | 28.8%
COc1ccc(-c2nnc(SCC(=O)NC(=O)NCc3ccco3)o2)cc1 | 7.94µM* | ? | -2.1% | -1.5% | -9.2% | -3.5%
COc1cc(OC)c2c(c1C(CCN1CCN(c3ccccc3)CC1)c1ccc(N(C)C)cc1)OC(=O)CC2c1ccc(N(C)C)cc1 (stereo not given) | 6.8% | -5.8% | / | / | / | /
CC[C@@H](C)[C@H](NC(=O)OC(C)(C)C)c1nnc(S(=O)(=O)Cc2cc(C)ccc2C)o1 | ? | ? | -14.8% | -15.8% | ? | -0.6%
C/C(CCc1ccc2c(c1)OCO2)=N\NC(=S)NC(C)C | 2.24µM* | 4.47µM* | 4.7% | 9.7% | ? | 1.3%
COCCCn1c(=S)[nH]c2ncccc2c1=O | 11.2µM* | -24.7% | -3.2% | 0.6% | 4.5% | -1.2%
COc1ccc2c(c1)Cc1sc(NC(=O)c3cccc(Br)c3)nc1-2 | / | / | / | -6.7% | ? | /
CCc1ccc(NC(=O)c2nc(S(=O)(=O)Cc3ccccc3)ncc2Cl)cc1 | 0.282µM* | 3.16µM* | / | -54.6% | ? | /
N=c1n(CC(=O)c2cccs2)c2ccccc2n1Cc1ccccc1 | -10.2% | -23.4% | -15.2% | 0.2% | ? | 17.8%
O=C(NC(=S)N1CCCCC1c1cccnc1)c1ccc(Br)cc1 (stereo not given) | 0.501µM* | 1.26µM* | 4.9% | -0.1% | 3.2% | -10.4%
CC(=O)CCSc1ncnc2sc(-c3ccccc3)cc12 | -4.3% | 6.3% | -8.4% | 0.4% | 2.8% | -54.7%
COc1ccc(C(=O)N/N=C/c2ccc(OC(=O)c3ccccc3)cc2)cc1 | -22.6% | -5.9% | 5.4% | 2.6% | -13.9% | -15.5%
Cc1ccc(S(=O)(=O)NNC(=O)c2ccccc2O)cc1 | 11.2µM* | 3.7% | 0.4% | -6.6% | 0.4% | 4.8%
O=C(O)CCC/C=C\C[C@H]1C(=O)C[C@@H](O)[C@@H]1/C=C/[C@@H](O)CCc1ccccc1 | -1.0% | -1.5% | / | / | / | /
COc1cc2c(cc1OC)[C@@H]1O[C@](CCCCN3C(=O)c4ccccc4C3=O)(C2)Oc2cc(C)n(-c3ccccc3)c(=O)c21 | 30.4%[10 µM] | -9.3%[10 µM] | / | 0.5%[9.22 µM] | ? | /
